# Results as given in PubChem BioAssay AID2314 (National Center for Advancing Translational Sciences (NCATS), 2010).
# “And” between values parts separate entries of the source, which are not always exact repeats. Identical values can stand only once. The campaign covered roughly 300,000 compounds. About 37,000 (12%) were called active. The entries come from a sample that favours actives as a whole. A number with no mark means an inactive call. No stated cut-off is given here; in the data, active means max response mostly above about 13% (no sharp cut-off); inactive means mostly below about 14%.
# Assay: Cycloheximide Counterscreen for Small Molecule Inhibitors of Shiga Toxin; further: read at 38.3 µM for the half of the compounds with a filed dose; 0% is about no effect
# Conditions: cell reporter, cycloheximide protein synthesis inhibition counterscreen; active compounds read high
row,SMILES,max response
1,CN(C)/C=C(/C(=O)c1ccc(F)cc1)S(=O)(=O)c1ccc(F)cc1,27.7% (active)
2,O=C(CC1C(=O)NCCN1Cc1ccc(-c2ccccc2)cc1)NCC1CCOCC1 (stereo not given),-0.46%
3,C/C(=C\c1ccccc1)C1NC(=O)c2c(sc3c2CCCC3)N1 (stereo not given),36.6% (active)
4,COc1cc(C(CCN2CCN(c3ccccc3)CC2)c2c(OC)cc(OC)c3ccc(=O)oc23)cc(OC)c1OC (stereo not given),-1.52% and 15.6%
5,CCOC(=O)CN1C(=O)C(=O)c2cc(C)ccc21,-1.86%
6,CCc1c(C)nc2c(OC)cccc2c1Cl,10.5% (active)
7,CS(=O)(=O)N(Cc1ccccc1Cl)c1ccc(C(=O)NCc2cccnc2)cc1,-1.15%
8,O=C(NC(=S)N1CCCCC1c1cccnc1)c1ccccc1 (stereo not given),11.6%
9,COc1ccccc1/C=N/N1CCN(Cc2ccccc2Cl)CC1,1.31%
10,C/[N+]([O-])=C\c1ccc([N+](=O)[O-])o1,8.46%
11,CN(C(=O)c1ccccn1)c1nnc(-c2ccccn2)s1,68.8% (active)
12,CCn1c(NC(=O)c2nn(C)cc2Br)nc2ccccc21,-2.42%
13,O=C1/C(=C/c2ccc3c(c2)OCO3)Oc2cc(OCC(=O)N3CC(O)C[C@H]3C(=O)O)ccc21 (stereo not given in full),0.739%
14,Cc1cc(C)c(NC(=O)CS(=O)CC(=O)Nc2cccnc2)c(C)c1 (stereo not given),3.39%
15,O=C(c1ccccc1)N1N=C(c2ccccc2O)CC1c1ccc(Br)cc1 (stereo not given),3.47%
16,CN(C)CCCn1c(SCc2ccc(Cl)cc2)nnc1-c1ccncc1,-2.48%
17,Cc1ccc(C)c(NC(=S)NCC(c2cccnc2)N2CCOCC2)c1 (stereo not given),-3.15%
18,COc1cccc(NC(=O)CCNS(=O)(=O)c2ccc3c(c2)oc(=O)n3C)c1,0.768%
19,O=C(c1cc2sccc2n1Cc1ccc(F)cc1)N1CCc2ccccc21,16.9% (active)
20,Cc1nn(CC(=O)N2CCCCC2)c(=O)c2nn(-c3ccccc3)c(C)c12,-0.579%

row,SMILES,max response
1,Cc1nc([N+](=O)[O-])cn1CC(=O)Nc1ccc2c(c1)OCO2,-2.41%
2,O=C(Nc1cccc(OC(=O)N2CCCCC2)c1)N1CCOCC1,5.17%
3,CCOC(=O)C(=CNc1cccc(C)n1)C(=O)OCC,11.4%
4,Cc1ccc2c(c1)C(c1ccccc1)N(C(=O)c1ccc(F)cc1)CC(=O)N2 (stereo not given),-3.35%
5,COCCCNC(=O)c1ccc2c(c1)ncn2-c1ccccc1OC,10.4%
6,CCOC(=O)c1ccccc1NC(=O)COC(=O)CCC(=O)N1CCOCC1,-1.15%
7,CCOc1cc(NC(=O)c2ccccn2)c(OCC)cc1NC(=O)c1ccc(OC)cc1,-3.64%
8,CCCC(=O)Nc1cccc(-c2cn3ccsc3n2)c1,27.2% (active)
9,Cn1cc(Cl)c(C(=O)NNC(=S)Nc2cccc(Cl)c2)n1,42% (active)
10,O=C(NCCc1ccc(Cl)cc1Cl)c1cc([N+](=O)[O-])c[nH]c1=O,-5.02%
11,CCOC(=O)/C(C#N)=C/c1ccc(OCC(=O)Nc2ccccc2)c(OC)c1,22.6% (active)
12,O=C(Cc1c(Cl)cccc1Cl)NC1CC1,-4.84%
13,Cc1cc(C)n(-c2cc(Oc3ccccc3)ncn2)n1,21.7%
14,COc1ccc(S(=O)(=O)N(CC(=O)N/N=C/c2ccc(C(=O)O)cc2)Cc2ccccc2)cc1OC,-6.63%
15,Cc1ccnc(NC(=O)CCC(=O)N(CC(=O)NCCc2ccccc2)Cc2cccs2)c1,-8.74%
16,COc1ccc(S(=O)(=O)N2CCN(c3ccc(F)cc3)CC2)cc1-c1noc(C)n1,10.5%
17,O=S(=O)(Nc1ccc2[nH]ncc2c1)c1ccccc1Cl,-3.76%
18,CC(=O)c1c(O)cc2n(c1=O)-c1ccc(Cl)cc1C2(C)C,-1.91%
19,O=C(Cn1cnc2ccccc21)Nc1ccccc1-c1ccccc1,-3.38%
20,COc1ccc(C(=O)Nc2ccc(CN3CCOCC3)cc2)cc1,21.3%

row,SMILES,max response
1,CC(=O)Nc1ccn(Cc2c(F)cccc2Cl)n1,18.4% (active)
2,O=C(Nc1nnc(SCc2ccccc2)s1)c1ccco1,23.3% (active)
3,COc1ccc(N2CCN(C(=O)C3CCN(C(=O)c4ccccc4Cl)CC3)CC2)cc1,0.346%
4,COCC1CCN(C(=O)C2CCC(=O)N(CC3CCCCC3)C2)CC1 (stereo not given),-2.01%
5,Cc1ccccc1NC(=O)c1ccccc1,15.4% (active)
6,CCC(C)NCCOCCOc1ccc(Br)cc1C (stereo not given),-2.66%
7,O=C(NNS(=O)(=O)c1ccc(F)cc1)c1ccc([N+](=O)[O-])cc1Cl,-3.45%
8,COc1ccccc1C(=O)Nc1ccnn1C1CCN(Cc2cnn(C)c2)CC1,0.446%
9,Cc1ccc(S(=O)(=O)N2CC(C)N(S(C)(=O)=O)C2)cc1 (stereo not given),-4.88%
10,CCCCNC(=O)N1CCCC(N(C)CCc2ccc(OC)c(OC)c2)C1 (stereo not given),-0.786%
11,CC(C)(C)C1CCC(=NNC(=O)c2ccc(Br)o2)CC1 (stereo not given),35.2% (active)
12,CC(C)OCCCNc1ncnc2c1[nH]c1ccc(F)cc12,39% (active)
13,COc1ccc(C2c3[nH]c4ccccc4c3C[C@H]3C(=O)N(CC(C)C)CC(=O)N23)c(OC)c1 (stereo not given in full),-3.45%
14,Cc1cc(C)nc(NNC2=CC(=O)CC(C)(C)C2)n1,2.37%
15,CCCCc1nn(-c2ccccc2C(F)(F)F)c(=O)n1Cc1ccc(-c2ccccc2S(=O)(=O)NC(=O)c2sccc2C)cc1,-3.92%
16,COc1ccc(-c2c3c(=O)n(C)c(=O)n(C)c3cn2-c2cccc(OC)c2)cc1,0.846%
17,N#Cc1c(-c2ccccc2)nc(SCc2ccc([N+](=O)[O-])cc2)[nH]c1=O,-1.84%
18,CCc1nn(CCCC(=O)Nc2ccc(C)c(C)c2)c(=O)c2cc3occc3n12,0.415%
19,Cc1cc(C(=O)NNC(=S)NC(C)c2ccccc2)cs1 (stereo not given),-2.7%
20,Cc1cc(N/N=C\c2ccc(Br)cc2)nc(-n2nc(C)cc2C)n1,-2.43%
